The source of these data is publication PMC9838217, “Structure of SALL4 zinc finger domain reveals link between AT-rich DNA binding and Okihiro syndrome”.

Common to all, as to assay: HT-SELEX; high values mean tight binding
What all share (conditions): protein: recombinant; vector His6-GST; dsDNA, one strand shown

Experiment [1] has as its target T1, SALL4 ZFC4 WT (HT-SELEX) (Mus musculus, UniProt Q8BX22 870-940).
T1 sequence: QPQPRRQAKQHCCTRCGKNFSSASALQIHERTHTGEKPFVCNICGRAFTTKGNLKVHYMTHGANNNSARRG
An outline of the steps:
(§1)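 Purified recombinant mouse SALL4 zinc finger cluster 4 (residues 870–940, 1 µg) and library DNA (1.5 µg first cycle, 200 ng later) were incubated for 10 min at room temperature in 100 µl of 10 mM Tris–HCl pH 7.5, 50 mM NaCl, poly(dI-dC) and DTT. After Ni2+ bead capture and up to 6 triplicate cycles of selection, DNA was MiSeq-sequenced and scanned for 6-mers. Binding signal is the fold change in each canonical k-mer's read fraction relative to the initial random library.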

Experiment [2] has as its target T2, SALL4 ZFC4 R900W (HT-SELEX) (Mus musculus, UniProt Q8BX22 870-940, R900W).
T2 sequence: T1 sequence with R31W
In short, it runs like this:
as §1

For experiment [3], the target named is T3, SALL4 ZFC4 G921D (HT-SELEX) (Mus musculus, UniProt Q8BX22 870-940, G921D).
T3 sequence: T1 sequence with G52D
An outline of the steps:
as §1

Where a chain is given by its changes, count along the chain named.

With ACACGT, the binding signal in experiment [1] came to 0.75 ± 0.0296 fold-change vs cycle 0; in experiment [2], 0.89 ± 0.061 fold-change vs cycle 0; in experiment [3] it was 0.954 ± 0.0298 fold-change vs cycle 0.

As to GATTGA, the values for the binding signal in experiment [1], in experiment [2] and in experiment [3] were 1.34 ± 0.0367 fold-change vs cycle 0, 1.46 ± 0.0217 fold-change vs cycle 0 and 1.43 ± 0.0387 fold-change vs cycle 0, respectively.

AGTGTA: the binding signal in experiment [1] is 1.32 ± 0.061 fold-change vs cycle 0; in experiment [2], 1.43 ± 0.0767 fold-change vs cycle 0; in experiment [3] it was 1.36 ± 0.1 fold-change vs cycle 0.

Turning to CTATTA, the values for the binding signal in experiment [1], in experiment [2] and in experiment [3] were 2.26 ± 0.136 fold-change vs cycle 0, 2.05 ± 0.132 fold-change vs cycle 0 and 1.81 ± 0.165 fold-change vs cycle 0, respectively.

As for CATAAG, the values for the binding signal in experiment [1], in experiment [2] and in experiment [3] were 1.63 ± 0.0634 fold-change vs cycle 0, 1.59 ± 0.055 fold-change vs cycle 0 and 1.45 ± 0.0676 fold-change vs cycle 0, respectively.

As to ACACGG, the values for the binding signal in experiment [1], in experiment [2] and in experiment [3] were 0.354 ± 0.0115 fold-change vs cycle 0, 0.455 ± 0.00764 fold-change vs cycle 0 and 0.548 ± 0.0679 fold-change vs cycle 0, respectively.

For CAGTGA, the binding signal in experiment [1] amounted to 0.806 ± 0.0191 fold-change vs cycle 0; in experiment [2], 0.934 ± 0.023 fold-change vs cycle 0; in experiment [3], 0.957 ± 0.0322 fold-change vs cycle 0.

For the sequence GAATAA, the binding signal is 2.13 ± 0.0471 fold-change vs cycle 0 in experiment [1], 2.1 ± 0.122 fold-change vs cycle 0 in experiment [2] and 1.82 ± 0.178 fold-change vs cycle 0 in experiment [3].

Take AGTTAA: the binding signal turned out to be 1.95 ± 0.0954 fold-change vs cycle 0 in experiment [1], 2.13 ± 0.114 fold-change vs cycle 0 in experiment [2] and 1.84 ± 0.201 fold-change vs cycle 0 in experiment [3].

Consider ACCAAG, for which the binding signal in experiment [1] was 0.816 ± 0.0198 fold-change vs cycle 0; in experiment [2], 0.935 ± 0.0459 fold-change vs cycle 0; in experiment [3], 0.983 ± 0.0112 fold-change vs cycle 0.

GTATGA: the binding signal in experiment [1] was 1.51 ± 0.0577 fold-change vs cycle 0; in experiment [2] it was 1.49 ± 0.0331 fold-change vs cycle 0; in experiment [3] it was 1.38 ± 0.0706 fold-change vs cycle 0.

Consider CACTGA, for which the results for the binding signal in experiment [1], in experiment [2] and in experiment [3] were 0.799 ± 0.0339 fold-change vs cycle 0, 0.912 ± 0.0516 fold-change vs cycle 0 and 0.949 ± 0.00436 fold-change vs cycle 0, respectively.

Turning to GAGGAC, the binding signal in experiment [1] worked out at 0.456 ± 0.0333 fold-change vs cycle 0; in experiment [2], 0.581 ± 0.0167 fold-change vs cycle 0; in experiment [3] it was 0.671 ± 0.0146 fold-change vs cycle 0.

For TCCGGA, the binding signal in experiment [1] worked out at 0.375 ± 0.0195 fold-change vs cycle 0; in experiment [2] it was 0.451 ± 0.0492 fold-change vs cycle 0; in experiment [3], 0.552 ± 0.107 fold-change vs cycle 0.

In the case of TAAGGA, the binding signal in experiment [1] is 1.59 ± 0.0522 fold-change vs cycle 0; in experiment [2] it was 1.71 ± 0.0756 fold-change vs cycle 0; in experiment [3], 1.54 ± 0.114 fold-change vs cycle 0.

Take CATACC: the binding signal in experiment [1] was found to be 0.854 ± 0.0198 fold-change vs cycle 0; in experiment [2] it was 0.927 ± 0.0242 fold-change vs cycle 0; in experiment [3] it was 0.944 ± 0.0221 fold-change vs cycle 0.

Regarding GCCTAC, the results for the binding signal in experiment [1], in experiment [2] and in experiment [3] were 0.304 ± 0.0224 fold-change vs cycle 0, 0.368 ± 0.00435 fold-change vs cycle 0 and 0.499 ± 0.0602 fold-change vs cycle 0, respectively.

On to CTCAGA, for which the binding signal came out at 0.791 ± 0.0265 fold-change vs cycle 0 in experiment [1], 0.909 ± 0.0246 fold-change vs cycle 0 in experiment [2] and 0.948 ± 0.031 fold-change vs cycle 0 in experiment [3].

AAGTGT: the binding signal in experiment [1] is 1.24 ± 0.0333 fold-change vs cycle 0; in experiment [2], 1.35 ± 0.0203 fold-change vs cycle 0; in experiment [3], 1.3 ± 0.0159 fold-change vs cycle 0.

AATTAT: the results for the binding signal in experiment [1], in experiment [2] and in experiment [3] were 4.89 ± 0.536 fold-change vs cycle 0, 2.6 ± 0.249 fold-change vs cycle 0 and 2.25 ± 0.303 fold-change vs cycle 0, respectively.

With ATAACC, the binding signal in experiment [1] turned out to be 1.63 ± 0.137 fold-change vs cycle 0; in experiment [2], 1.47 ± 0.11 fold-change vs cycle 0; in experiment [3], 1.38 ± 0.107 fold-change vs cycle 0.

As for TACCCA, the binding signal in experiment [1] stood at 0.781 ± 0.0395 fold-change vs cycle 0; in experiment [2], 0.882 ± 0.0184 fold-change vs cycle 0; in experiment [3] it was 0.886 ± 0.035 fold-change vs cycle 0.

In the case of AATCCA, the binding signal in experiment [1] turned out to be 1.41 ± 0.0345 fold-change vs cycle 0; in experiment [2], 1.44 ± 0.0422 fold-change vs cycle 0; in experiment [3], 1.37 ± 0.0637 fold-change vs cycle 0.

On to ATCTCA, for which the binding signal in experiment [1] turned out to be 1.42 ± 0.0416 fold-change vs cycle 0; in experiment [2], 1.5 ± 0.0539 fold-change vs cycle 0; in experiment [3], 1.43 ± 0.0584 fold-change vs cycle 0.

Turning to CTAGTA, the binding signal was found to be 1.34 ± 0.0412 fold-change vs cycle 0 in experiment [1], 1.54 ± 0.0865 fold-change vs cycle 0 in experiment [2] and 1.39 ± 0.135 fold-change vs cycle 0 in experiment [3].

Turning to AGGATC, the binding signal was 0.876 ± 0.0353 fold-change vs cycle 0 in experiment [1], 1.01 ± 0.0497 fold-change vs cycle 0 in experiment [2] and 1.07 ± 0.0215 fold-change vs cycle 0 in experiment [3].

ACTCGG: the binding signal turned out to be 0.394 ± 0.0337 fold-change vs cycle 0 in experiment [1], 0.467 ± 0.0183 fold-change vs cycle 0 in experiment [2] and 0.588 ± 0.0373 fold-change vs cycle 0 in experiment [3].

Regarding CAGAAG, the values for the binding signal in experiment [1], in experiment [2] and in experiment [3] were 0.787 ± 0.03 fold-change vs cycle 0, 0.933 ± 0.0195 fold-change vs cycle 0 and 0.93 ± 0.0319 fold-change vs cycle 0, respectively.

As for CATCAA, the binding signal in experiment [1] turned out to be 1.23 ± 0.0349 fold-change vs cycle 0; in experiment [2] it was 1.37 ± 0.0542 fold-change vs cycle 0; in experiment [3], 1.32 ± 0.0556 fold-change vs cycle 0.

Consider ACTCAA, for which the figures for the binding signal in experiment [1], in experiment [2] and in experiment [3] were 1.26 ± 0.086 fold-change vs cycle 0, 1.42 ± 0.0689 fold-change vs cycle 0 and 1.35 ± 0.0924 fold-change vs cycle 0, respectively.

Consider CATCGA, for which the binding signal in experiment [1] was 0.706 ± 0.0155 fold-change vs cycle 0; in experiment [2], 0.749 ± 0.0387 fold-change vs cycle 0; in experiment [3], 0.854 ± 0.0254 fold-change vs cycle 0.

Consider GGTCCA, for which the binding signal in experiment [1] came out at 0.375 ± 0.0292 fold-change vs cycle 0; in experiment [2], 0.456 ± 0.0245 fold-change vs cycle 0; in experiment [3], 0.558 ± 0.0709 fold-change vs cycle 0.

Regarding CTTGAC, the figures for the binding signal in experiment [1], in experiment [2] and in experiment [3] were 0.777 ± 0.0347 fold-change vs cycle 0, 0.934 ± 0.0128 fold-change vs cycle 0 and 0.981 ± 0.0363 fold-change vs cycle 0, respectively.

Turning to AGAGTG, the binding signal in experiment [1] was 0.822 ± 0.0341 fold-change vs cycle 0; in experiment [2], 0.925 ± 0.0332 fold-change vs cycle 0; in experiment [3], 0.97 ± 0.0268 fold-change vs cycle 0.

For the sequence AGGAAC, the binding signal in experiment [1] is 0.86 ± 0.0507 fold-change vs cycle 0; in experiment [2], 1.02 ± 0.0591 fold-change vs cycle 0; in experiment [3], 1.04 ± 0.0533 fold-change vs cycle 0.

Regarding ACAGAT, the binding signal in experiment [1] is 1.32 ± 0.0342 fold-change vs cycle 0; in experiment [2], 1.4 ± 0.028 fold-change vs cycle 0; in experiment [3], 1.37 ± 0.0364 fold-change vs cycle 0.

With CCTCAC, the binding signal in experiment [1] is 0.47 ± 0.0318 fold-change vs cycle 0; in experiment [2], 0.561 ± 0.0275 fold-change vs cycle 0; in experiment [3], 0.658 ± 0.0448 fold-change vs cycle 0.

Take CGTCAG: the binding signal in experiment [1] stood at 0.341 ± 0.0358 fold-change vs cycle 0; in experiment [2], 0.427 ± 0.0193 fold-change vs cycle 0; in experiment [3], 0.535 ± 0.0656 fold-change vs cycle 0.

Take GTAGAC: the figures for the binding signal in experiment [1], in experiment [2] and in experiment [3] were 0.684 ± 0.0405 fold-change vs cycle 0, 0.821 ± 0.033 fold-change vs cycle 0 and 0.891 ± 0.0118 fold-change vs cycle 0, respectively.

Regarding CATCCG, the binding signal in experiment [1] was determined as 0.395 ± 0.00447 fold-change vs cycle 0; in experiment [2], 0.448 ± 0.0185 fold-change vs cycle 0; in experiment [3], 0.567 ± 0.0534 fold-change vs cycle 0.

Regarding ATTTTA, the binding signal in experiment [1] was 3.12 ± 0.229 fold-change vs cycle 0; in experiment [2], 2.24 ± 0.131 fold-change vs cycle 0; in experiment [3], 1.98 ± 0.2 fold-change vs cycle 0.

For CATGCC, the binding signal in experiment [1] is 0.31 ± 0.0224 fold-change vs cycle 0; in experiment [2], 0.354 ± 0.0129 fold-change vs cycle 0; in experiment [3], 0.48 ± 0.0491 fold-change vs cycle 0.
